Data on 49 compounds can be found in PubChem BioAssay AID485294 (National Center for Advancing Translational Sciences (NCATS), 2010).

In all, about 370,000 compounds went through this assay and about 150 (0.041%) were called active. Another 14% or so got no clear call; they are omitted. The sample as a whole holds a higher share of actives than the screen did. Unmarked numbers belong to inactive results. Calls come from the whole dose curve; as a rule, active = well fitted inhibition curve with a large enough effect; inconclusive = small, poorly fitted or top-dose-only effect; inactive = flat fitted curve, though single readings scatter.
Potency is the fitted concentration of half-maximal effect.

Sequence of Beta-lactamase (Escherichia coli (strain K12)) (P00811 whole entry, looked up): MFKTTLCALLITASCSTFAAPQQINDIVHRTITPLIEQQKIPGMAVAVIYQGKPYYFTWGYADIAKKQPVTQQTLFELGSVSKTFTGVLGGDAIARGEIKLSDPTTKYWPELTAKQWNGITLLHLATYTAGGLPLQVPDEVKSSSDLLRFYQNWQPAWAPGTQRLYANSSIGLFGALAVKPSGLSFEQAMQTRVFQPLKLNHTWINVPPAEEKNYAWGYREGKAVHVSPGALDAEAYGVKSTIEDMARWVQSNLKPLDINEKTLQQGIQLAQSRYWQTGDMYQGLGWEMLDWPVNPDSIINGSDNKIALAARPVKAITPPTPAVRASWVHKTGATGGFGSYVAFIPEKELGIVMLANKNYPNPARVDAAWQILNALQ

This assay concerns the target Beta-lactamase (Escherichia coli (strain K12)) (UniProt P00811). Nature of the assay: qHTS Inhibitors of AmpC Beta-Lactamase (assay with detergent).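 For activity change, negative = inhibition: 0% = no-compound wells and -100% = no-enzyme wells.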 Note: nearly all actives have a fitted effect of over 25% in size. Particulars: AmpC hydrolysis of nitrocefin, absorbance 480 nm, 0.01% Triton; series mostly up to 114 µM; activity change, negative = inhibition: at the top concentration. The protocol:
NIH Molecular Libraries Probe Production Network [MLPCN] NIH Chemical Genomics Center [NCGC] Assay Provider: Professor Brian Shoichet, UCSF Assay Overview: This aggregation profiling approach exploits the sensitivity of aggregate formation to detergent. Inhibition of b-lactamase is measured in the presence and absence of 0.01% Triton X-100. This particular assay had the prescence of 0.01% Triton X-100. See Pubchem assay "Promiscuous and Specific Inhibitors of AmpC Beta-Lactamase (assay without detergent)" for related screen. Compounds that inhibit only in the absence of detergent are considered likely promiscuous aggregators. A screen of 1,030 compounds was performed in Brian Shoichet's lab in 96-well format. AmpC activity was measured by following the absorbance at 480 nm. Nitrocefin is a chromogenic substrate: while nitrocefin is yellow (lmax 390 nm), the product of its hydrolysis is red (lmax 486 nm, 17,000 M-1). AmpC beta lactamase was provided by Shoichet Lab, UCSF.
Buffer: 20 mM phosphate buffer, pH 7.0 Triton X-100: No Detergent screen: 0.0001%, Detergent screen: 0.01%. Reagents/Controls: Buffer in columns 3 and 4 as negative control (no enzyme). 5.3 nM AmpC in columns 1, 2, 5-48. Titration of UCSF compound 9 control (from 10 mM, then 1:2) pin-transferred to column 2. Column 1 is neutral (100% activity). Assay Steps: Six uL of reagents were dispensed to 1536-well Greiner black clear bottom plates. Compounds and controls (23 nL) were transferred via Kalypsys PinTool. The plates were incubated for 15 min at room temperature, and then 2 uL of 800 uM solution of nitrocefin was added to start the reaction. The plates were immediately transferred to and read every 20 seconds for 4 min on ViewLux (Perkin-Elmer) High-throughput CCD imager using 480 nm absorbance protocol. During dispense, reagent bottles were kept submerged into 4 deg C water bath. Keywords: NIH Roadmap, MLSCN, MLI, MLSMR, qHTS, NCGC, AmpC Beta-Lactamase, Aggregation
(qHTS replaces the single test concentration by a dilution series.)
For `CCc1ccc(N2C(=O)CN(S(=O)(=O)CC)CC2(C)C(=O)NC2CCCCC2)cc1` (centres undefined), the “activity change, negative = inhibition” value is -6.84%. Same read-out and setting: the figure for `CCc1ccc(NC(=O)c2cnc3c(-c4ccccc4)c(C)nn3c2C)cc1` is 6.28%; for `COc1cc(-c2cc3n(C)c(C)c(CCC(=O)Nc4ccc(F)cc4)c(=O)n3n2)cc(OC)c1OC` it is -3.72%.

For `CCc1ccccc1NC(=O)CSc1nnc([C@@H](NC(=O)OC(C)(C)C)C(C)C)o1`, the “activity change, negative = inhibition” value is -12.6%. The same measure, in the same setting: the value for `CC(C)(C)NC(=O)C(c1ccncc1)N(C(=O)CNC(=O)c1ccco1)c1ccc2c(c1)OCO2` (centres undefined) was -14.3%. The same measure, in the same setting: the figure for `COC(=O)c1cc(NC(=O)c2cnc(SC)nc2-c2ccccc2)cc(C(=O)OC)c1` is 7.39%. On the same count and under the same terms, the figure for `CCOc1ccc(C(=O)/C=C/c2cn(CC(O)CN3CCCCCC3)c3ccccc23)cc1` (centres undefined) is 16.8%; for `CCOC(=O)c1c(NC(=O)c2ccc(S(=O)(=O)N(CC)CC)cc2)sc2c1CCCCC2` it is -9.3%; for `Cc1ccc(NC(=O)c2cc3cc(C)ccc3n2C)cc1` it is -3.66%.

With `CCCCn1cc(S(=O)(=O)c2ccc(OCC)cc2)c(=O)c2cc(OC)c(OC)cc21`, the “activity change, negative = inhibition” value is 0.326%. `O=C(c1cccs1)c1cn(CCOc2ccc(Cl)cc2)c2ccccc12`: the “activity change, negative = inhibition” value was -3.12%. Still for that read-out and setting: the value for `CCOc1cc(C2C(C(=O)OC)=C(C)NC3=C2C(=O)c2ccccc23)ccc1O` (centres undefined) was -0.36%.

On to `Cc1ccccc1C(=O)Nc1ccccc1NC(=O)c1ccccc1C`, for which the “activity change, negative = inhibition” value was 0.475%. On the same count and under the same terms, the value for `Cc1ccc(Nc2c(-c3ccc(N(C)C)cc3)nc3nc[nH]n23)cc1` was 18.3%; that for `COc1ccc(NS(=O)(=O)c2ccc(N3CCOCC3)c(NC(=O)c3ccccc3Br)c2)cc1` was -2.02%. For the compound `COc1cccc(N(C(=O)CNC(=O)c2ccco2)C(C(=O)NC2CCCCC2)c2cccnc2)c1` (centres undefined), the “activity change, negative = inhibition” value was -8.32%.

For `CCOc1ccc(CNC(=O)CCc2c(C)nn(-c3ccc(N4CCCCC4)nn3)c2C)cc1`, the “activity change, negative = inhibition” value is 21.5%. Take `Cc1ccc(C)c(S(=O)(=O)c2nnn3c2nc(N2CCOCC2)c2sccc23)c1`: the “activity change, negative = inhibition” value is 9.64%. Turning to `CC1=C(C(=O)OCc2ccc(C)cc2)C(c2ccccc2Cl)CC(=O)N1` (centres undefined), the “activity change, negative = inhibition” value was -0.201%. Same read-out and setting: the value for `COc1ccc(Cl)cc1-n1c(CCC(=O)O)ccc1-c1ccc(C)cc1` was 3.97%. On the same count and under the same terms, the value for `O=C(COc1ccccc1F)Nc1ccc(C(=O)OCc2cc(=O)n3nc(C4CC4)sc3n2)cc1` was 2.62%; that for `Fc1ccc(C(Nc2ccc(Cl)c(C(F)(F)F)c2)c2nnc(-c3ccccc3)o2)cc1` (centres undefined) was 5.04%; that for `O=S(=O)(c1ccc2nc(NCc3ccccc3Cl)ccc2c1)N1CCCCC1` was -1.11%. Still for that read-out and setting: the value for `Cc1nn(C(=O)c2c(F)cccc2F)c(C)c1S(=O)(=O)N1CCOCC1` was 11.4%; that for `COc1ccc(OCCCn2c(C3CC(=O)N(c4ccc(F)cc4)C3)nc3ccccc32)cc1` (centres undefined) was 20.7%; that for `COc1ccc(OC)c(NC(=O)Cn2c(=O)n(Cc3ccccc3)c(=O)c3ccccc32)c1` was 5.51%.

With `Cn1c2cc(B(O)O)sc2c2cnn(Cc3ccccc3F)c(=O)c21`, the Potency is 2.82 µM (active). With `Cc1ccc(NC(=O)c2cc(S(=O)(=O)NCCC3=CCCCC3)ccc2F)cc1C`, the “activity change, negative = inhibition” value is -2.66%. Still for that read-out and setting: the figure for `COc1ccc(CCNc2ncnc3onc(-c4ccc(Cl)cc4)c23)c(OC)c1` is 9.52%; for `CCS(=O)(=O)N1CCc2cc(C(=O)NCc3ccc(OC)cc3)ccc21` it is 21.8%; for `CSc1ccccc1-c1nnc(NC(=O)c2ccc3c(c2)OCCO3)o1` it is 5.64%.

Take `CCOc1cc(C(=O)NCCc2csc3nc(-c4ccc(C)cc4)nn23)cc(OCC)c1OCC`: the “activity change, negative = inhibition” value is 11.5%. Same read-out and setting: the figure for `O=C(Nc1ccc(S(=O)(=O)N2CCC(c3nc4ccccc4s3)CC2)cc1)c1ccccc1F` is 16.5%; for `CC1CCCN(c2cc3c(cc2F)c(=O)c(S(=O)(=O)c2cccc(Cl)c2)cn3Cc2ccccc2)C1` (centres undefined) it is 0.274%. Still for that read-out and setting: the value for `CCn1c2ccccc2c2nnc(N3CCN(c4cc(C)ccc4C)CC3)nc21` was 21%; that for `Nc1ccc(Nc2cc(O)c3ncccc3c2)cc1` was -4.05%; that for `COc1ccc(N2C(=O)CSC23C(=O)N(Cc2cccc(F)c2)c2ccccc23)cc1Cl` (centres undefined) was 20.8%. `Cc1ccccc1CNC(=O)Cn1c(C)c2cnn(-c3ccccc3)c(=O)c2c1C`: the “activity change, negative = inhibition” value was 19.2%. Still for that read-out and setting: the value for `Cc1ccc(S(=O)(=O)N2CCc3cc(C(=O)Nc4ccc(Cl)cc4C)ccc32)cc1` was 18.7%.

Consider `Cc1ccc(NC2=C(Cl)C(=O)OC2OC(=O)c2ccccc2C)cc1` (centres undefined), for which the Potency was 6.31 µM (active). In the case of `COc1ccc(CCC(=O)NCCc2csc(-c3ccc(Cl)cc3)n2)cc1`, the “activity change, negative = inhibition” value is 2.64%. For the compound `CCOc1ccc(/C=C(\C#N)c2nc3ccccc3c(=O)[nH]2)cc1OC`, the “activity change, negative = inhibition” value is -3.18%. In the case of `CC(C)(C)c1cc(CN2CCN(CCC#N)CC2)cc(C(C)(C)C)c1O`, the Potency is 35.5 µM (active).

As to `CCOc1ccc(NC(=O)c2c(NC(=O)Cc3ccccc3)sc3c2CCCCC3)cc1`, the “activity change, negative = inhibition” value is -6.09%. Same read-out and setting: the figure for `CCOc1cccc(NC(=O)CSc2ncc(-c3ccc(Cl)cc3)[nH]2)c1` is 14.7%; for `CCC(CC)c1nn2cc(-c3ccccc3)nc2s1` it is 6.01%.

For `O=C(CN1C(=O)COc2ccc(S(=O)(=O)N3CCCCCC3)cc21)N1CCN(c2cccc(C(F)(F)F)c2)CC1`, the “activity change, negative = inhibition” value was 3.1%. Same read-out and setting: the figure for `Cc1ccc2cccc(NC(=O)c3ccc(OC(C)C)cc3)c2n1` is -6.92%; for `CCOc1ccc(C(NC(=O)c2cc(OC)c(OC)c(OC)c2)c2cc(Cl)c3cccnc3c2O)cc1` (centres undefined) it is -6.18%.
